# TDP1 block = inhibitors of human tyrosyl-DNA phosphodiesterase TDP1 | Q9NUW8 | Potency, µM (series often up to 130 µM), for inactives: top-dose activity change, negative = inhibition, most hits filed as inhibitors | AID 485290 | 350,000 tested, 0.28% active | recombinant TDP1, AlphaScreen DNA substrate cleavage; note: potency is the fitted concentration of half-maximal effect; % is set by controls: 0 for no effect and ±100 for the full control effect; nearly all actives have a fitted effect of over 40% in size
# Target sequence (Q9NUW8 whole entry, looked up): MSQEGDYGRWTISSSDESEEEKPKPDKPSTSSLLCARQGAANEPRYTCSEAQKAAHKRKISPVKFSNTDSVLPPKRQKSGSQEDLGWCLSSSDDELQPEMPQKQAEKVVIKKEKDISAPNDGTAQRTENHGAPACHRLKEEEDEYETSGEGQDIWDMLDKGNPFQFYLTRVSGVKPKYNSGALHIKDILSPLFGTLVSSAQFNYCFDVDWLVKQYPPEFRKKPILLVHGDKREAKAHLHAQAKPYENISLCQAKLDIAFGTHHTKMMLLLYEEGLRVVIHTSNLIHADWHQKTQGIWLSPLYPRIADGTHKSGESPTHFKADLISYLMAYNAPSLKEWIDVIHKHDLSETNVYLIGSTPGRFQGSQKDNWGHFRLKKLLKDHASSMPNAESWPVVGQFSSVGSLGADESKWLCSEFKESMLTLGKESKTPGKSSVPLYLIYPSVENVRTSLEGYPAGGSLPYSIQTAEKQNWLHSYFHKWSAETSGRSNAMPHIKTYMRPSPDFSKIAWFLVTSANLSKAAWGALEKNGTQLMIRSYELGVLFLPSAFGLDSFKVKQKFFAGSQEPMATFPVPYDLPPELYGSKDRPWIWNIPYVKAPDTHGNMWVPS
#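 Here, a 5' biotin and 3' phosphotyrosine-FITC DNA oligonucleotide reports Tdp1 activity: intact substrate bridges AlphaScreen beads, while cleavage leaves a 3' phosphate and drops signal. All incubations at room temperature.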
# HepG2 viability = counter-screen for TGF-b inhibitors: cytotoxicity in HepG2 cells | Potency, µM (highest dose often 46.1 µM), for the others: at the top dose activity change, negative = cytotoxicity, actives largely listed as cytotoxic | HepG2 CAGA-GFP viability, ATP luminescence, 18 h | 410,000 tested, 0.76% active; note: potency is the fitted concentration of half-maximal effect
#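 CellTiter-Glo luminescence gave cytotoxicity after 18 hours at 37 degrees C. The cells were HepG2 CAGA-GFP in 1% FBS DMEM, stimulated with 500 pg/mL TGF-beta after compound addition. %Activity was normalised to no-cell wells (complete cell-killing) and DMSO (no toxicity), and curves were fitted and classified.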
# TDP1 cell noCPT = qHTS for Inhibitors of human tyrosyl-DNA phosphodiesterase 1 (TDP1): qHTS in cells in absence of CPT; DT40 Tdp1-/- hTDP1 cells, no CPT, ATP luminescence, 48 h; Potency, µM (top dose mostly 46.2 µM), without a hit: top-dose activity change, negative = growth inhibition, actives largely listed as inhibitors; 420,000 tested, 15% active; note: potency is the fitted concentration of half-maximal effect; % is set by controls: 0 for no effect and ±100 for the full control effect; nearly all actives have a fitted effect of over 55% in size
#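 Luminescent ATP content (CellTiter-Glo) served as the growth readout. Knockout chicken DT40 cells expressing human TDP1 were exposed to compounds without camptothecin for a minimum 48 hr at 37 °C.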
# IL1B secr inh = inflammasome signaling inhibition, IL-1 beta readout; THP-1 LPS/ATP IL-1B secretion, AlphaLISA, 16 h; active compounds read low; activity change, % at 57.5 µM; 360,000 tested, 4.7% active; AID 743279; in the data active = activity change below about -50%; inconclusive = mostly about -30% to -49%; note: % is set by controls: 0 for no effect and ±100 for the full control effect
#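 THP-1 cells pretreated 1 hr with compounds (up to 57.5 uM final), then stimulated with LPS (250 ng/mL final) plus ATP (1.25 mM final); secreted IL-1B measured by AlphaLISA after 16 hr, decreased signal indicating inhibition.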
# TGFb SMAD3 inh = TGF-b pathway inhibition. HepG2 CAGA-GFP TGF-b/SMAD3 reporter, GFP fluorescence, 18 h; TGF-beta stimulated, 500 pg/mL final. Potency, µM (series often up to 46.1 µM), without a hit: top-dose activity, negative = inhibition, usual class: inhibitors. 410,000 tested, 1.2% active; note: potency is the fitted concentration of half-maximal effect; % is set by controls: 0 for no effect and ±100 for the full control effect; nearly all actives have a fitted effect of over 65% in size
#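 Inhibition of TGF-beta-driven CAGA-GFP reporter expression in HEPG2 cells is measured by cellular GFP fluorescence after 18 h stimulation with 500 pg/mL recombinant TGF-beta in 1% FBS medium at 37 degrees C.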
# DT40 TDP1 CPT = DT40-hTDP1 cell growth loss with CPT; Potency, µM (highest dose often 46.2 µM), inactives show at the top dose activity change, negative = growth inhibition, usual class: inhibitors; 420,000 tested, 12% active; chicken DT40 Tdp1-/-;hTDP1 cells + 20 nM CPT, ATP luminescence, 48 h; AID 686979; note: potency is the fitted concentration of half-maximal effect; % is set by controls: 0 for no effect and ±100 for the full control effect; nearly all actives have a fitted effect of over 55% in size
#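 Cell growth measured by CellTiter-Glo luminescence after a minimum 48 h, 37 C compound exposure with 20 nM CPT in Tdp1-knockout DT40 cells stably expressing hTDP1, seeded 400/well; qHTS titration format.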
# * = called active by the depositor; ? = inconclusive; . = no result given; ! = a repeat was not active; [ ] = remark or other dose. An excerpt weighted towards active compounds, which were near 18% of everything screened. Unless noted, calls come from the whole dose curve; as a rule, active = well fitted curve in the direction sought with a large enough effect; inconclusive = small, poorly fitted or top-dose-only effect, or another doubt; inactive = no such curve, though single readings can be large; an effect the other way counts as inactive or inconclusive.
SMILES,TDP1 block,HepG2 viability,TDP1 cell noCPT,IL1B secr inh,TGFb SMAD3 inh,DT40 TDP1 CPT
CC(=O)OCC1=C(C(=O)O)N2C(=O)[C@@H](N)[C@H]2SC1,.,.,-1.9%[21.1 µM],.,.,8.6%[21.1 µM]
COc1cc(C)c(-c2nc(CN3C[C@@H]4C[C@@H](C3)c3cccc(=O)n3C4)c(C)o2)cc1C,.,1.4%,?,-114.7*,?,?
CCN(CC)S(=O)(=O)c1ccc(C(=O)NC(=S)N2CCN(c3ccccc3O)CC2)cc1,.,-16.4%,18.4µM*,-19.5,-21.8%,?
O=C1Nc2ccccc2/C1=C/c1cnc[nH]1,6.7%,-12.2%,18.4µM*,-25.1,-10.9%,?
Cc1cc(OCC(=O)OC(C)(C)C)c2c3c(c(=O)oc2c1)CCC3,5.2%,-11.1%,-25.3%,32.2,7.2%,-23.5%
Oc1ccc2c3c1OC1c4[nH]c5ccccc5c4C[C@@]4(O)C(C2)N(CC2CC2)CC[C@]314 (stereo partly specified),4.1%,-9.0%,?,-63.7*,-0.6%,?
COc1ccc(CN2CCN(C(=O)COc3cccc(C)c3)CC2)c(OC)c1,-1.0%,-17.0%,?,-10.5,?,?
CC(=O)N1Cc2cnnn2-c2ccccc2C1C#N (stereo unspecified),.,10.5%,4.4%,4.9,-3.9%,-1.0%
COP(=O)(OC)O/C(=C\Cl)c1cc(Cl)c(Cl)cc1Cl,9.3%,.,.,.,.,.
Oc1ccc(-c2cccnc2)cc1CNC1CN2CCC1CC2 (stereo unspecified),.,.,-27.7%,.,.,-1.7%
Cc1ccc(C(=O)Nc2ccccc2)cc1S(=O)(=O)N1CCCC1,1.9%,-25.3%,.,.,-0.4%,.
CCN(CC)C(=O)COc1cc(C)cc2oc(=O)c3c(c12)CCCC3,.,-9.4%,?,-50.2*,13.4%,?
O=C(O)[C@@H]1Cc2[nH]cnc2C(c2cccnc2)N1 (stereo partly specified),10.0%,.,3.5%[9.04 µM],.,.,10.5%[9.04 µM]
C[C@]12CC[C@H]3[C@@H](CCC4C[C@H](O)CC[C@@]43C)[C@@H]1CC[C@@H]2O (stereo partly specified),8.0%[56.1 µM],.,.,.,.,.
O=C(c1ccco1)c1cn(Cc2ccccc2Cl)c2ccccc12,4.7%,-20.5%,?,-16.4,0.0%,17.8µM*
Oc1c(Cl)cc(Cl)cc1Cl,5.9%,.,.,.,.,.
CC(C)(C)n1cc(C(=O)c2ccccc2)cc1-c1ccccc1,12.3%,-8.6%,?,18.3,0.8%,25.9µM*
CCc1ccc2c(CN3CC=C(c4ccccc4)CC3)cc(=O)oc2c1,1.9%,-3.9%,16.4µM*,10.0,?,?
O=C(CCl)c1ccc(Cl)cc1Cl,7.0%,.,13.7µM*,.,.,21.7µM*
CCn1cc2nc(SCc3cc(C)ccc3C)n(Cc3ccc(OC)cc3)c(=O)c2n1,-2.6%,-14.5%,7.31µM*,.,-13.6%,10.3µM*
CCCN(CCC)c1c([N+](=O)[O-])cc(S(N)(=O)=O)cc1[N+](=O)[O-],15.4%,.,30.6µM*,.,.,?
CCN(CC)c1ccc(N=Cc2c(O)n(-c3ccc(Cl)cc3)c(=O)[nH]c2=O)cc1,0.0%,-7.6%,?,46.0,1.0%,20.6µM*
CS(=O)(=O)c1ccc([C@@H](O)[C@@H](CF)NC(=O)C(Cl)Cl)cc1,.,-6.8%,2.91µM*,15.8,-1.7%,4.11µM*
COc1ccc(CNC(=O)Cn2c(=O)oc3cc(S(=O)(=O)N4CCCC4)ccc32)cc1,4.2%,1.6%,?,-6.2,6.9%,18.4µM*
COc1cccc(C2SCC(=O)Nc3c2c(C)nn3-c2ccc(C)c(Cl)c2)c1OC (stereo unspecified),8.6%,-25.6%,20.6µM*,.,-23.3%,20.6µM*
SMILES,TDP1 block,HepG2 viability,TDP1 cell noCPT,IL1B secr inh,TGFb SMAD3 inh,DT40 TDP1 CPT
CN1C(=O)/C(=C\c2ccc(Br)s2)C(=O)NC1=S,1.7%,0.7%,16.4µM*,-99.2*,18.1%,?
Clc1ccccc1Cl,7.6%,.,-6.1%,.,.,-9.7%
CCN1C[C@]2(COC)[C@H](O)C[C@H](OC)[C@@]34[C@@H]5C[C@@]6(O)[C@H](OC(=O)c7ccccc7)[C@@H]5[C@@](OC(C)=O)([C@@H]([C@H](OC)[C@H]23)[C@@H]14)[C@@H](O)[C@@H]6OC,.,.,-7.6%,.,.,-8.9%
Cn1cnc([N+](=O)[O-])c1Sc1ccc([N+](=O)[O-])cc1,6.0%,-33.4%,5.17µM*,-100.7*,-8.8%,3.66µM*
C[C@]12CC[C@H]3[C@@H](CC[C@]4(O)C[C@@H](O)CC[C@]34C=O)[C@@]1(O)CC[C@@H]2C1=CC(=O)OC1,.,-65.3%,5.17µM*,-66.9*,7.08µM*,7.31µM*
COC(=O)C(Cl)C(=O)OC,.,.,1.1%,.,.,-0.4%
O=Cc1ccco1,14.9%,.,3.1%,.,.,7.5%
CC(CCc1ccccc1)NC(C)C(O)c1ccc(O)cc1 (stereo unspecified),-5.5%,-35.2%,23.1µM*!,-23.0,-5.5%,?
Oc1ccc2c3c1O[C@H]1[C@@H](O)C=C[C@H]4[C@@H](C2)NCC[C@@]341,.,.,-15.8%[92.5 µM],.,.,-19.3%[92.5 µM]
Oc1cc(Cl)cc(Cl)c1,3.7%,.,.,.,.,.
COc1ccccc1N1CCN(S(=O)(=O)c2ccc3c(c2)oc(=O)n3C)CC1,7.0%,3.1%,?,-11.9,?,-2.8%
COc1ccc(C(=O)Nc2nnc(S(=O)(=O)N(CC(C)C)c3ccc(C)cc3)s2)cc1OC,-2.6%,-0.6%,?,.,?,?
O=C1Nc2ccccc2/C1=C/c1nc2ccccc2c(=O)n1-c1ccc(O)cc1,2.6%,-46.2%,?,.,-6.7%,?
C[C@H](N)C(=O)N[C@@H](C)C(=O)N[C@@H](Cc1ccccc1)C(=O)CCl,9.8%,.,?,.,.,?
COc1cccc(C(c2nnnn2C2CCCC2)N2CCC3(CC2)C(=O)NCN3c2ccccc2)c1OC (stereo unspecified),.,9.5%,14.6µM*,?,?,?
O=C(Cn1c(=O)oc2cc(S(=O)(=O)NCc3ccccc3)ccc21)NCc1ccco1,2.6%,-0.3%,?,-12.7,2.1%,?
Cc1noc(C)c1C(=O)N1CCC2(CCCN(CC(C)C)C2)CC1,.,.,2.4%,.,.,20.4%
COc1cc(C[C@@H](C)N)c(OC)cc1I,-4.7%[56.1 µM],11.0%,?,-63.8*,19.7%,?
C=C1CC[C@H](O)C/C1=C/C=C1\CCC[C@]2(C)[C@@H]([C@H](C)CCCC(C)C)CC[C@@H]12,14.3%,.,.,.,.,.

# From PubChem
